Source: PubChem BioAssay (several laboratories)
Compounds with a hit are over-represented: about 1.3% of the library has one in this group of screens.
Phagocytosis inh: inhibitors of macrophage phagocytosis, primary screen, imaging, J774A.1 cells, IgG beads; inhibition, % at 5 µM; J774A.1 macrophage IgG-bead phagocytosis; AID 1029, 2008; 110,000 compounds, 0.07% hits;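 active means inhibition above the mean of the plate negative controls plus 5 SD, cut at about 13% in these data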;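 further: phagocytic index as fraction of beads internalized from green versus red external bead signal; plate controls were DMSO negative control for no effect and cytochalasin-D positive control for full effect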
GALR2 agonist: GALR2 receptor agonists, primary screen, cell-based; AID 803, 2007; activation, % (concentration not given with the values); 140,000 compounds, 0.48% hits; Galanin receptor type 2 (Homo sapiens), O43603; GALR2-expressing cells, agonist activation read-out; in the data active means activation above about 5%, passing the limit was not always enough;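 further: 0% = vehicle buffer wells and 100% = reference agonist at full effect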
Target sequence (O43603 whole entry, looked up): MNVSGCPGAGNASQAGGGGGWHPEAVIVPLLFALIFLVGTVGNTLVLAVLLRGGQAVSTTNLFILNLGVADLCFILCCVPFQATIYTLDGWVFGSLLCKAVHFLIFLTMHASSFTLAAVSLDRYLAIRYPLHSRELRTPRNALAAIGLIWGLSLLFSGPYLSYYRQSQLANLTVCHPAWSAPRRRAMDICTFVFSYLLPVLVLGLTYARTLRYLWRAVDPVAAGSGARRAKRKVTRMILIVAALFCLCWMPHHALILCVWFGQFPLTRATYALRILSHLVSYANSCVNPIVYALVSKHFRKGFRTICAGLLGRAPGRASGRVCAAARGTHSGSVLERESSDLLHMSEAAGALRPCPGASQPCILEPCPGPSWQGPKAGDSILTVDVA
GALR2 blocker: GALR2 antagonists in receptor-expressing cells, primary screen. inhibition, % at 4 µM. antagonist mode. Galanin receptor type 2 (Homo sapiens), O43603. 140,000 compounds, 0.39% hits; in the data active means inhibition above about 27%;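 further: cells stimulated with galanin 1-16 at roughly its EC80; 0% = agonist challenge control and 100% = basal control without agonist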
S1P2 antag: human S1P2 receptor antagonists, primary screen, cell-based | cell-based S1P2 antagonist assay, inhibition at 5 uM | AID 736, 2007 | inhibition, % at 5 µM | Sphingosine 1-phosphate receptor 2 (Homo sapiens), O95136 | 97,000 compounds, 0.21% hits; in the data active means inhibition above about 45%;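 further: CRE beta-lactamase reporter cells expressing human S1P2 stimulated with S1P; 0% = agonist at EC80 alone and 100% = agonist plus reference antagonist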
S1P2 agonist: S1P2 receptor agonists, primary screen, cell-based; activation, % at 4.5 µM; S1P2-expressing cell line, agonist reporter read-out; 97,000 compounds, 0.46% hits; in the data active means activation above about 16%;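 further: 0% = vehicle low control and 100% = maximal reference agonist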
* marks the source's active call; other numbers are inactive results.

What do the screens show for `COc1ccccc1NC(=O)COc1ccccc1`?
Phagocytosis inh: -0.6; GALR2 agonist: -0.8; GALR2 blocker: 4.1; S1P2 antag: 13.7; S1P2 agonist: -3.9

Results for COc1ccc(NC(=O)Cn2c(=O)n(-c3ccc(OC)cc3OC)c(=O)c3c(C)c(C)sc32)cc1 ?
Phagocytosis inh: -7.1; GALR2 agonist: -2.4; GALR2 blocker: 7.3

What do the screens show for `Cc1cc(C)c(NC(=O)/C(=C/c2ccccc2)c2ccccc2)c(C)c1`?
GALR2 agonist: -1.6; GALR2 blocker: -1.4

What do the screens show for `C=CCn1c(=O)c(C#N)cc2c(=O)n3ccccc3nc21`?
Phagocytosis inh: -4.7; GALR2 agonist: 21.0*; GALR2 blocker: -31.0; S1P2 antag: -59.0; S1P2 agonist: 59.8*

How did Cc1ccc(/C=C2\CCC3=C2OC(N)=C(C#N)C3c2ccc(C)cc2)cc1 (stereo not given) do in these assays?
Phagocytosis inh: -1.9; GALR2 agonist: 12.2*; GALR2 blocker: -6.9; S1P2 antag: 24.1; S1P2 agonist: 16.8*

Results for COC(=O)C1=C(C)NC2=C(C(=O)CC(C)(C)C2)C1c1cnn(C)c1C (stereo not given) ?
Phagocytosis inh: -4.1; GALR2 agonist: 0.2; GALR2 blocker: -8.5

What do the screens show for `Cc1ccccc1-n1c(=O)c(C#N)cc2c(=O)n3ccccc3nc21`?
Phagocytosis inh: -0.6; GALR2 agonist: 73.6*; GALR2 blocker: -56.2; S1P2 antag: -103.8; S1P2 agonist: 62.9*

What do the screens show for `COc1ccc(C(=O)/C=C/c2cn(CN3CCN(C)CC3)c3ccccc23)cc1`?
Phagocytosis inh: -0.8; GALR2 agonist: 5.7; GALR2 blocker: 8.9; S1P2 antag: 14.4; S1P2 agonist: 2.1

How did CCOC(=O)c1cc2c(=O)n3ccccc3nc2n(CCCOC)c1=NC(C)=O do in these assays?
GALR2 agonist: 12.9*; GALR2 blocker: -14.5; S1P2 antag: -55.8; S1P2 agonist: 35.2*

What do the screens show for `O=C(Nc1ccccc1)c1cc(Cl)nc2ccccc12`?
Phagocytosis inh: -12.6; GALR2 agonist: 0.3; GALR2 blocker: 4.0

Results for C=CCn1c(=N)c(C(=O)NCCCOC)cc2c(=O)n3cc(C)ccc3nc21 ?
Phagocytosis inh: 0.5; GALR2 agonist: 16.5*; GALR2 blocker: -14.0; S1P2 antag: -38.1; S1P2 agonist: 18.9*

How did COc1ccccc1-c1cc(C(F)(F)F)nc(S(=O)(=O)CCCC(=O)O)n1 do in these assays?
Phagocytosis inh: 0.9; GALR2 agonist: -2.5; GALR2 blocker: -8.7; S1P2 antag: -9.1; S1P2 agonist: -7.2

How did O=C(Nc1nnc(-c2ccc(Cl)cc2)o1)c1nc2ccccc2s1 do in these assays?
Phagocytosis inh: -0.5; GALR2 agonist: 0.2; GALR2 blocker: -6.5; S1P2 antag: 51.2*; S1P2 agonist: -9.1

What do the screens show for `CCOC(=O)c1ccc2[nH]c(C)c(CCC(C)=O)c(=O)c2c1`?
Phagocytosis inh: -0.8; GALR2 agonist: -1.6; GALR2 blocker: -9.4; S1P2 antag: 13.1; S1P2 agonist: 0.4

What do the screens show for `CC(=O)NCCn1c(SCc2cc(=O)n3cc(Cl)ccc3n2)nc2ccccc2c1=O`?
Phagocytosis inh: -1.0; GALR2 agonist: -2.1; GALR2 blocker: 2.8; S1P2 antag: -37.4; S1P2 agonist: 22.2*

What do the screens show for `COC(=O)[C@@H](NC(=O)O[C@@H]1C(=O)c2cc(Br)ccc2O[C@H]1c1cccc(OC)c1)C(C)C`?
GALR2 agonist: -2.0; GALR2 blocker: 5.2

Results for C=CCNS(=O)(=O)c1nc(C)c(Cl)c(C)c1C#N ?
Phagocytosis inh: 27.3*; GALR2 agonist: -1.4; GALR2 blocker: 18.5

Results for COc1ccc(C2=Nn3c(nnc3-c3ccco3)SC2)cc1OC ?
GALR2 agonist: -0.8; GALR2 blocker: -11.9; S1P2 antag: -40.0; S1P2 agonist: 40.3*

What do the screens show for `N#CC1=C(N)OC2=C(CCc3ccccc32)C1c1ccccc1` (stereo not given)?
Phagocytosis inh: 15.1; GALR2 agonist: 5.0*; GALR2 blocker: -0.8

How did Cn1cccc1/C=N/NC(=O)c1cccc(OC(F)(F)C(F)F)c1 do in these assays?
Phagocytosis inh: 2.0; GALR2 agonist: -1.4; GALR2 blocker: 0.8

Results for C/C(N)=C(/C#N)C(=O)CSc1nc2ccccc2c(=O)n1CCCOC(C)C ?
GALR2 agonist: 5.6*; GALR2 blocker: -7.2
